# From PubChem BioAssay (NCI)
# Compounds without any hit were thinned out: in the full panel of roughly 79,000, 15% have a hit. Unmarked numbers belong to inactive results. Activity calls are given as the source filed them. Rule as the data show it: active = growth inhibition above about 70%; inactive = the rest.
# Key:
# [1] = NCI Yeast Anticancer Drug Screen. Data for the rad50 strain (AID 155);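 also: 0% = growth of vehicle-only cultures of the same strain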; conditions: S. cerevisiae rad50 strain growth inhibition; at 50.0 µM; stronger effect = higher value
# Procedure, shortened: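 Cells are treated with compound, grown, and their growth is then scored against vehicle-only cultures of the same repair-deficient yeast strain.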
# [2] = NCI Yeast Anticancer Drug Screen. Data for the mec2-1 strain (AID 157); conditions: S. cerevisiae mec2-1 strain, at 50.0 µM, stronger effect = higher value
# Procedure, shortened: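 Mutant yeast (mec2-1) grown with compound; growth inhibition relative to vehicle control reported.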
# [3] = NCI Yeast Anticancer Drug Screen. Data for the sgs1 mgt1 strain (AID 161);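 also: 0% = growth of cultures given vehicle only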; conditions: S. cerevisiae sgs1 mgt1 strain, at 50.0 µM, stronger effect = higher value
# Procedure, shortened: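 Growth of a repair-deficient yeast mutant was monitored after compound treatment and expressed as inhibition relative to vehicle-treated cultures.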
# [4] = NCI Yeast Anticancer Drug Screen. Data for the cln2 rad14 strain (AID 165);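 also: 0% = growth equal to vehicle treated cultures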; conditions: S. cerevisiae cln2 rad14 strain, at 50.0 µM, stronger effect = higher value
# Procedure, shortened: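 Readout is yeast growth inhibition versus vehicle-treated controls, using a strain with cln2 and rad14 alterations exposed to compound.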
# [5] = NCI Yeast Anticancer Drug Screen. Data for the bub3 strain (AID 167); conditions: S. cerevisiae bub3 mutant strain, at 50.0 µM, stronger effect = higher value
# Procedure, shortened: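 Part of a panel of yeast mutants defective in DNA damage repair or cell cycle regulation. Each strain is grown with compound, and inhibition is calculated relative to solvent-treated cultures.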
# [6] = NCI Yeast Anticancer Drug Screen. Data for the mlh1 rad18 strain (AID 175); conditions: S. cerevisiae mlh1 rad18 strain growth inhibition; at 50.0 µM; stronger effect = higher value
# Procedure, shortened: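 Genetically defined yeast (DNA repair-deficient) exposed to compounds; growth inhibition determined relative to vehicle.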
Structure (SMILES),growth inhibition [1],growth inhibition [2],growth inhibition [3],growth inhibition [4],growth inhibition [5],growth inhibition [6]
Cc1ccc(C(=O)c2ccccc2Cc2ccc3ccccc3c2)cc1,13.8%,0.8%,6.3%,1.35%,61.2%,-0.25%
COc1ccccc1CC(=O)C(O)(C(F)(F)F)C(F)(F)F,-37.5%,-36.3%,-18.9%,-28.6%,-5.9%,-26.9%
O=C(/C=C/c1ccc(O)c(O)c1)c1ccc(O)c(O)c1O,14.3%,-5.15%,4.45%,-57.9%,8.55%,19.5%
Cc1cccnc1N,-9.4%,-31.6%,5.3%,-11.6%,-1.15%,14.7%
CC(C)(Oc1ccc2c(=O)cc(-c3ccccc3)oc2c1)C(=O)Nc1c(Cl)cccc1Cl,7.95%,-18.8%,10.2%,-59%,9.75%,-14.8%
Cc1ccc(S(=O)(=O)N/N=C/C(C)(c2ccccc2)c2ccccc2)cc1,70.9% (active),52%,69.3%,40.2%,15.8%,47.8%
CCOC(=O)/C(Cc1nc2ccccc2[nH]c1=O)=N\O,-0.5%,9.95%,5.65%,50.4%,-4.45%,7.7%
COc1ccc(S(=O)(=O)O)cc1NS(=O)(=O)c1ccc(C)cc1,-1.05%,18.9%,15.9%,-12.2%,0.05%,-2.1%
Cc1ccc(NC(=O)Oc2ccc(C#N)cc2)cc1Cl,9.45%,5.85%,21.1%,17.8%,29.8%,27.1%
c1cc2c3c(cc4c(c3c1)CCCC4)CC2,-6.95%,-20.9%,-12.9%,-23.6%,5.45%,-4.75%
O=C1c2cc(O)c(O)cc2O[C@H](c2ccc(O)c(O)c2)[C@H]1O,2.15%,-35.1%,11.8%,16.2%,-8.7%,-46.7%
CCN(CC)c1ccc(N=C2C=C(C(=O)Nc3ccccc3)C(=O)c3ccccc32)cc1,-10.9%,-40.3%,-14.4%,6.25%,-3.9%,-21.4%
C=Cc1cc2c(cc1O)CC[C@@H]1[C@@H]2CC[C@]2(C)[C@@H](O)CC[C@@H]12,17.4%,17.4%,36.8%,29.7%,22.9%,36.1%
BrCCC1CCCCCC1,8.75%,-5.4%,5.85%,6.05%,-4.25%,1.3%
CCN(CC)CCN1C(=O)C2C3C=CC(C3)C2C1=O (configuration not stated),-15.1%,-15.4%,3.25%,-14.9%,-3.25%,-14.9%
CCOC(=O)/C(=C/O)NC(=O)c1ccccc1,-10.4%,18.8%,-5.5%,-18.9%,-9.95%,19.4%
CSC1=NC=C(C#N)C2=NC(c3c(F)cccc3Cl)NN12 (configuration not stated),30.3%,7.65%,35.3%,26.2%,24.6%,26.8%
OC1COC(O)(CN2CCOCC2)C(O)C1O (configuration not stated),14.2%,5.95%,10.6%,4.75%,18.1%,7.6%
CCOC(=O)c1[nH]c(C(=O)O)c(C(=O)OCC)c1C,7.3%,3.7%,4.85%,-12.8%,-5.3%,-10.1%
Nc1n[n+](-c2ccc(Cl)cc2)no1,67%,87.8% (active),87.4% (active),81.7% (active),82.8% (active),91.7% (active)
O=C(CN1C(=O)c2ccccc2C1=O)NC1(C(=O)O)CCCC1,-3.25%,-14%,-27.9%,-2.65%,-30.8%,-0.15%

Structure (SMILES),growth inhibition [1],growth inhibition [2],growth inhibition [3],growth inhibition [4],growth inhibition [5],growth inhibition [6]
COc1ccc(C(O)(c2ccc(OC)cc2)c2ccccc2Cc2ccccc2OC)cc1,-61.6%,1.65%,-22.3%,-20.6%,0.65%,-21.4%
O=C(O)c1cc(Br)ccc1[N+](=O)[O-],-5.8%,-25.4%,3.95%,7.05%,-1.95%,-11%
CCOC(=O)NNC(=O)c1ccccc1N(C)C,-12.4%,-18.6%,-7.05%,-13.7%,25.1%,-4.45%
COC(=O)N/N=C(/CC1(O)C(=O)Nc2ccc([N+](=O)[O-])cc21)c1ccccc1 (configuration not stated),48.3%,34.2%,36.5%,-3.2%,0.35%,40.8%
O=C1CCCc2[nH]c(=O)ccc21,13%,-3.1%,0%,-7.95%,0.3%,9.9%
CN(C)c1ccc([Si](c2ccc(N(C)C)cc2)c2ccc(N(C)C)cc2)cc1,-18.5%,3.65%,-19.1%,-28.8%,-1.1%,23.4%
CC(C)OC(=O)N1C(=O)C2C3CCC(O3)C2C1=O (configuration not stated),9.2%,8.25%,15.2%,10.4%,9.65%,16.1%
Nc1ccc2ccsc2c1,1.6%,-22.7%,26.2%,17.1%,12.9%,35.5%
CC(=O)Nc1cc(C(C)=O)ccc1O,0.95%,-0.5%,-3.95%,-32.7%,-14%,6.6%
CN(NC1=NCCO1)c1ccc2ccccc2c1,-46.3%,-22.4%,-15.8%,-23.5%,-21.4%,-46.1%
CCOC(=O)C(C)c1nc2cc(N3CCOCC3)c(F)cc2[nH]c1=O (configuration not stated),24.6%,-7.55%,11.7%,28.6%,5.7%,4.95%
CCNC(=O)c1csnn1,-6.55%,-5.6%,-5.95%,12.5%,-18.1%,2%
CCCCCC1c2cc(O)ccc2OC1N1CCOCC1 (configuration not stated),49.2%,44.5%,47.5%,48.6%,46.7%,88.7% (active)
COc1cc(C(C)O)c[n+](CCc2c[nH]c3ccccc23)c1 (configuration not stated),-30%,-19.5%,-45.9%,-8.1%,-28%,-36.5%
CCOC(=O)c1c(C)nc(C)nc1N,0.2%,-2.5%,-9.85%,-41.5%,-22.1%,2%
CC1(C)C(=O)NC(=O)N1CO,27.1%,2.4%,-5.45%,19.9%,14.9%,20%
CCCCC/C(C)=C\C(=O)O,8.95%,9.4%,7.25%,-14.2%,-2.4%,5.35%
CC(C)c1cccc2ccccc12,2.85%,0.2%,-2.9%,-13.8%,-4.7%,13.4%
CCOc1ccc(/C=C2N=C(/C=C/c3ccccc3)OC\2=O)cc1,19%,14.8%,19.1%,16.6%,3.2%,3.75%
N#C/C(=N\Nc1ccc(F)cc1)C(=O)C1CC1,9.1%,9.05%,5.8%,11.3%,4.3%,11.7%
CCOC(=O)/C(=C\c1ccc(OCc2ccccc2)c(OC)c1)C(=O)c1ccccc1,15.6%,-9.55%,8.3%,-5.15%,-13.4%,-15.3%
